Measured values as given in the supplement of paper PMC10849652.
The full data set covers some 8,800 targets. This sample favours those with a hit. About 0.5% of all pairs of compound and target were hits.

Legend:
Assay in all cases: log2 fold change, soluble protein after heating vs DMSO (PISA); higher = thermal stabilisation; K562 lysate, 10 uM; active = over 0.2 and 3.5 SD of the protein, either way, in both replicates (recomputed)
erlotinib = compound: C#Cc1cccc(Nc2ncnc3cc(OCCOC)c(OCCOC)cc23)c1 [erlotinib]
Summary of the method: (§1)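 Following dounce homogenisation of K562 pellets in PBS pH 7.4 with 1 mM MgCl2, crude extract at 1 mg/mL protein was incubated for 30 min with 10 μM compound. Aliquots were then heated for 3 min over 48°C-58°C and pooled, NP-40 was added to 0.5% at 4°C, and soluble protein was recovered as the supernatant at 21,000xg for 90 min. Channel-sum-equalised TMTpro 16plex LC-MS/MS quantified this protein. Each value, from duplicates, is a log-two fold change in thermal stability relative to solvent controls.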

[1] = compound: C/C(=N\NC(=O)C1=CC(=CC=C1)S(=O)(=O)N2CCOCC2)/C3=C(C=CC(=C3)Cl)O
Summary of the method: as §1

[2] = compound: C1=CC(=CC=C1C2=NC3=C(N2)C=C(C=C3)C(=O)N)OC4=CC=C(C=C4)Cl
Summary of the method: as §1

[3] = compound: C1=CC2=C(C=CC(=C2)/C=C\3/C(=O)NC(=NCC4=CC=CS4)S3)N=C1
Summary of the method: as §1

[4] = compound: C1=CC2=NC=CN=C2C=C1/C=C/3\C(=O)NC(=O)S3
Summary of the method: as §1

[5] = compound: C1=CC=C(C=C1)C2=NC(=C(N2)C3=CC=NC=C3)C4=CC(=C(C=C4)Cl)O
Summary of the method: as §1

[6] = compound: C1=CC=C2C(=C1)C3=NNC4=CC=CC(=C43)C2=O
Summary of the method: as §1

[7] = compound: C1CCN(C1)C(=O)NC2=CC=CC(=C2)NC3=NC=C(C(=N3)NCCC4=CN=CN4)Br
Summary of the method: as §1

[8] = compound: C1CN(CCC1(CC2=CC=C(C=C2)Cl)N)C3=NC=NC4=C3C=CN4
Summary of the method: as §1

IRAK-1-4 Inhibitor I = compound: C1COCCN1CCN2C3=CC=CC=C3N=C2NC(=O)C4=CC(=CC=C4)[N+](=O)[O-] [IRAK-1-4 Inhibitor I]
Summary of the method: as §1

ibrutinib = compound: C=CC(=O)N1CCC[C@@H](n2nc(-c3ccc(Oc4ccccc4)cc3)c3c(N)ncnc32)C1 [ibrutinib]
Summary of the method: as §1

[9] = compound: CC(=O)c1cnc2ccc(-c3cc(Cl)c(O)c(Cl)c3)nc2c1N[C@H]1CC[C@H](CN(C)C)CC1
Summary of the method: as §1

ralimetinib = compound: CC(C)(C)Cn1c(N)nc2ccc(-c3[nH]c(C(C)(C)C)nc3-c3ccc(F)cc3)nc21 [ralimetinib]
Summary of the method: as §1

[10] = compound: CC(C)(O)CC(=O)NCCn1ccc2ncnc(Nc3ccc(Oc4cccc(C(F)(F)F)c4)c(Cl)c3)c21
Summary of the method: as §1

[11] = compound: CC(C)C1=C2N=C(C=C(N2N=C1)NCC3=CC=CC=C3)NCCCCCCN
Summary of the method: as §1

[12] = compound: CC1=C(C2=C(C=C1)C(=O)C3=CC=CC=C3N2CCCN)C
Summary of the method: as §1

[13] = compound: CC1=C(C=C(C=C1)NC(=O)C2=CC(=CC=C2)C(C)(C)C#N)NC3=CC4=C(C=C3)N=CN(C4=O)C
Summary of the method: as §1

[14] = compound: CC1=C(C=C(C=C1)NC(=O)C2=CC(=CC=C2)N(C)C)NC(=O)C3=CC=C(C=C3)O
Summary of the method: as §1

[15] = compound: CC1=CC=C(C=C1)SC2=C3C=C(SC3=CN=C2)C(=O)N
Summary of the method: as §1

[16] = compound: CC1=C(C(CC(=O)N1)C2=CC=C(C=C2)C(F)(F)F)C(=O)NC3=C(C=C4C(=C3)C=NN4)F
Summary of the method: as §1

Measured: log2 fold change

SAMD4A (UniProt Q9UPU9)
inactive: erlotinib -0.172 | [1] -0.014 | [2] 0.11 | [3] 0.097 | [4] -0.153 | [5] 0.11 | [6] -0.041 | [7] -0.046 | [8] 0.013 | IRAK-1-4 Inhibitor I 0.063 | ibrutinib -0.014 | [9] 0.052 | ralimetinib 0.395 | [10] 0.097 | [11] 0.094 | [12] -0.008 | [13] 0.025 | [14] 0.196 | [15] 0.088

RETREG2 (UniProt Q8NC44)
inactive: erlotinib -0.08 | [1] 0.036 | [2] -0.115 | [3] -0.055 | [4] 0.049 | [5] 0.035 | [6] -0.063 | [7] 0.022 | [8] 0.075 | IRAK-1-4 Inhibitor I 0.106 | ibrutinib 0.011 | [9] 0.009 | ralimetinib 0.071 | [10] -0.129 | [11] 0.062 | [16] 0.127 | [13] 0.051 | [14] 0.116 | [15] 0.011

RNF2 (UniProt Q99496)
UniProt Q99496, sequence (Q99496 whole entry, looked up): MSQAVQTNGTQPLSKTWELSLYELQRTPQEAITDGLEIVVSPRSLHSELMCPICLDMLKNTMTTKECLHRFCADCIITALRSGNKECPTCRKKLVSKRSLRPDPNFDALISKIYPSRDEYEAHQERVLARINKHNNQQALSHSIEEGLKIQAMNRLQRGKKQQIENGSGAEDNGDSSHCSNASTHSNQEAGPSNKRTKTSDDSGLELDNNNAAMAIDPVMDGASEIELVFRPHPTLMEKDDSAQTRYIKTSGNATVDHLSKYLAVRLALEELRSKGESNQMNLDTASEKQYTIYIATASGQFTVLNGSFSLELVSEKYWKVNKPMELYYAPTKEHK
inactive: erlotinib 0.061 | [1] -0.088 | [2] -0.031 | [3] 0.036 | [5] 0.002 | [6] -0.01 | [7] 0.048 | [8] -0.037 | IRAK-1-4 Inhibitor I -0.039 | ralimetinib -0.053 | [10] -0.01 | [11] 0.017 | [16] 0.009 | [12] -0.081 | [13] -0.048 | [14] 0.024

RPS6KA5 (UniProt O75582)
UniProt O75582, sequence (O75582 whole entry, looked up): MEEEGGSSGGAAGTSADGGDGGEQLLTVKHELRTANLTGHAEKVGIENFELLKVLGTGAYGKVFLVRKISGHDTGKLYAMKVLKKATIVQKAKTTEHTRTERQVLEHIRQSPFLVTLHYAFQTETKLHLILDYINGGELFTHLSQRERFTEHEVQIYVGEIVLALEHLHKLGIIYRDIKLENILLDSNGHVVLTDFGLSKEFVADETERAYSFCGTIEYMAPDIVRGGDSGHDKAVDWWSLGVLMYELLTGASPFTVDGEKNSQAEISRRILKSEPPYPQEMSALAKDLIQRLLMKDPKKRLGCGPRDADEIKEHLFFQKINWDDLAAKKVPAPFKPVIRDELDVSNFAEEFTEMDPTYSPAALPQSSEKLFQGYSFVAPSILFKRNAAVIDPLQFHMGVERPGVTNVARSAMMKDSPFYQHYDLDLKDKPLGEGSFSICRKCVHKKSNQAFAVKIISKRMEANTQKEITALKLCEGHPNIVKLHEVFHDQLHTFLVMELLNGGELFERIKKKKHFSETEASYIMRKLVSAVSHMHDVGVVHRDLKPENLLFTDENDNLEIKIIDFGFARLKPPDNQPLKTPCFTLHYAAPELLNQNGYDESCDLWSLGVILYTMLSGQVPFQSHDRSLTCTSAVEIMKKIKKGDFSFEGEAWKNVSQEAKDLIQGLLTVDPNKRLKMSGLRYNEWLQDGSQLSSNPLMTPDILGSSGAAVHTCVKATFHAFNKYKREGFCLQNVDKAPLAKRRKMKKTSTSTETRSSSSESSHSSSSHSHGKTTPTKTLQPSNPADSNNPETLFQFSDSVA
active: [13] -0.441
inactive: erlotinib -0.036 | [1] -0.161 | [2] 0.2 | [3] 0.014 | [5] 0.023 | [6] 0.152 | [7] -0.02 | [8] -0.11 | IRAK-1-4 Inhibitor I 0.014 | [9] 0.173 | ralimetinib -0.02 | [10] -0.055 | [11] -0.027 | [16] 0.011 | [12] -0.04 | [14] 0.004 | [15] 0.005

SEC16A isoform 2 (UniProt O15027)
UniProt O15027, sequence (O15027 whole entry, looked up): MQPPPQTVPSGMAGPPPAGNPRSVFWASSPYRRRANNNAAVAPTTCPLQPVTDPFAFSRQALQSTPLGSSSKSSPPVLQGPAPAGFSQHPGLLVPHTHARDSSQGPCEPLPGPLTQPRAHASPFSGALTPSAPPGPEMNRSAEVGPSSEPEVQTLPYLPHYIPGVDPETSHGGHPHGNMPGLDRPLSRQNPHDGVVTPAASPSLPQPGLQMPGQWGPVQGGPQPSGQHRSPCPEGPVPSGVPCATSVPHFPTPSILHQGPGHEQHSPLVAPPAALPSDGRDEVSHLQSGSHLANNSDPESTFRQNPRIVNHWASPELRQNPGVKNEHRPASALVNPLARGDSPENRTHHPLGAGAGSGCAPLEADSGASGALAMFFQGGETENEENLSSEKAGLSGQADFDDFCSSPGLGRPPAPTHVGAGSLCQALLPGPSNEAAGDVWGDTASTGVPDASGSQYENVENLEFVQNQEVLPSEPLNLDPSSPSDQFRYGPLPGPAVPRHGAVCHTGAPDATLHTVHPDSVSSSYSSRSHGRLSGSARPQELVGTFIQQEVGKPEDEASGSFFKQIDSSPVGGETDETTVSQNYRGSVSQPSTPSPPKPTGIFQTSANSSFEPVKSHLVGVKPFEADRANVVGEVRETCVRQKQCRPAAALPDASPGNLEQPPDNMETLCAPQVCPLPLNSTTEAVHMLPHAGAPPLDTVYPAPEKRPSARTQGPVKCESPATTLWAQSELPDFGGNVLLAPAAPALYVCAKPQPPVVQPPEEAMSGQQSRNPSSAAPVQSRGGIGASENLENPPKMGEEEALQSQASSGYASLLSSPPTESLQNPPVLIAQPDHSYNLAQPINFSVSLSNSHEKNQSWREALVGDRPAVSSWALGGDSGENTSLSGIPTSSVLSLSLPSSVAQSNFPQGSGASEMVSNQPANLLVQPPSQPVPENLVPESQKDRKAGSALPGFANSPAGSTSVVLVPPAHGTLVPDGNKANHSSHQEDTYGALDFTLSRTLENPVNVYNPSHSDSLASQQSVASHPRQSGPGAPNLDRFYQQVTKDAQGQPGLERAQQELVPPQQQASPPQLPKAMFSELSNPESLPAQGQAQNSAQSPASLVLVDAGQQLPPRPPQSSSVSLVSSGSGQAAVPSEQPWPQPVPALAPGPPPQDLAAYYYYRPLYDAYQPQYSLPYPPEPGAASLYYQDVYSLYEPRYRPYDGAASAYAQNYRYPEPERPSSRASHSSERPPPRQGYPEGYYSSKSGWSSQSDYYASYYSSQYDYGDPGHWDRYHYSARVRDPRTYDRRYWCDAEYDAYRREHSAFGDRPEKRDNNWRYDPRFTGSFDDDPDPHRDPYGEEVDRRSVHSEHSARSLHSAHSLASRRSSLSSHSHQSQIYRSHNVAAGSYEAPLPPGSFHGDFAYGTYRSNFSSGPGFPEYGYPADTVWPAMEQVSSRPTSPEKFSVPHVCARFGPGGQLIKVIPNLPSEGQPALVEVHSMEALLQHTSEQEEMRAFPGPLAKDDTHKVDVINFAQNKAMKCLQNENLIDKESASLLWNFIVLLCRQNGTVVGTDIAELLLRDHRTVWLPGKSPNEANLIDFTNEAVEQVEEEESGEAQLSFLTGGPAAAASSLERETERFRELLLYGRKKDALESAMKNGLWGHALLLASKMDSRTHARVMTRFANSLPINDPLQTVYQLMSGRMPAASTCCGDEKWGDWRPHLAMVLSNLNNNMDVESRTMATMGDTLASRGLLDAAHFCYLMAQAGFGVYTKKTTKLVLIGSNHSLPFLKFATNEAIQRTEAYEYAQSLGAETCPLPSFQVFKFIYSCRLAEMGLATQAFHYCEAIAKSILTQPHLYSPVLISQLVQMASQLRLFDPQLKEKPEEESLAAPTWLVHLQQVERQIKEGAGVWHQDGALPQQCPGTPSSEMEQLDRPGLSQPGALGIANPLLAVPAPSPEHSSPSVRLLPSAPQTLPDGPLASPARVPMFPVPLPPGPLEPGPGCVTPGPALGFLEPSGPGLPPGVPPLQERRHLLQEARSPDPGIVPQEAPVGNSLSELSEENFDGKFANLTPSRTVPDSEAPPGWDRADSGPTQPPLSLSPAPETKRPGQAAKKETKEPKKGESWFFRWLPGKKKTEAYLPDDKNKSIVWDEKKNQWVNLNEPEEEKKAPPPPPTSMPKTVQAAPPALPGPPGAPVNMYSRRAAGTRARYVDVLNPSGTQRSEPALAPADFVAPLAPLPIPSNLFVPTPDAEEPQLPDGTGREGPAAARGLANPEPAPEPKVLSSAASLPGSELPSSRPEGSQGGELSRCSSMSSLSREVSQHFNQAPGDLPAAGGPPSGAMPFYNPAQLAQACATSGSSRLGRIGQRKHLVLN
inactive: [5] -0.07 | IRAK-1-4 Inhibitor I -0.053 | ralimetinib -0.103 | [10] -0.062 | [14] 0.167

RAD17 (UniProt O75943)
active: [6] -0.458
inactive: [1] 0.005 | [3] -0.1 | [4] 0.014 | [5] -0.047 | [7] 0.031 | [8] 0.019 | IRAK-1-4 Inhibitor I 0.021 | ibrutinib 0.023 | ralimetinib 0.054 | [10] 0.041 | [16] 0.026 | [12] -0.029 | [13] -0.041 | [14] 0.049

SAP30 (UniProt O75446)
inactive: [1] 0.06 | [3] 0.025 | [4] -0.037 | [6] 0.013 | [7] 0.011 | [8] 0.067 | ibrutinib 0.058 | [9] 0.033 | [16] 0.101 | [12] -0.007 | [13] 0.016 | [15] 0.006

RALGAPB isoform 3 (UniProt Q86X10)
inactive: [4] -0.146 | [7] -0.119 | [8] 0 | ibrutinib 0.106 | [12] -0.087

RNF17 (UniProt Q9BXT8)
inactive: erlotinib -0.055 | [2] 0.008 | [4] 0.553 | [5] 0.013 | [7] -0.025 | [8] 0.033 | IRAK-1-4 Inhibitor I 0.055 | ibrutinib -0.098 | [9] 0.035 | ralimetinib -0.044 | [10] -0.254 | [11] -0.023 | [12] 0.077 | [13] -0.196 | [14] -0.044 | [15] -0.068

RHOU (UniProt Q7L0Q8)
inactive: erlotinib -0.052 | [1] 0.07 | [2] -0.096 | [3] -0.054 | [5] 0.002 | [6] 0.061 | [7] -0.006 | [8] 0.03 | IRAK-1-4 Inhibitor I -0.089 | [9] -0.007 | ralimetinib 0.057 | [10] 0.009 | [11] 0.066 | [16] 0.012 | [12] 0.015 | [13] -0.003 | [14] 0.019 | [15] 0.045

RBBP7 (UniProt C9J7L0)
inactive: [16] -0.187

RNF170 (UniProt Q96K19)
UniProt Q96K19, sequence (Q96K19 whole entry, looked up): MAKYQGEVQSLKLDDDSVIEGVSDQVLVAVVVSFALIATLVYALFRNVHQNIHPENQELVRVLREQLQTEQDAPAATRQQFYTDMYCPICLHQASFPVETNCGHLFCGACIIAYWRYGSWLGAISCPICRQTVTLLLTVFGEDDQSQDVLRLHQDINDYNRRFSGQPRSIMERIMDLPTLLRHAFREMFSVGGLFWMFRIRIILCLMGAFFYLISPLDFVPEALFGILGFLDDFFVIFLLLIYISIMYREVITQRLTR
inactive: erlotinib 0.062 | [1] -0.018 | [2] -0.125 | [3] 0.136 | [4] 0.032 | [6] -0.577 | ibrutinib -0.006 | [9] 0.107 | [11] 0.084 | [16] 0.302 | [12] -0.035 | [15] -0.036

QSER1, A0A3B3IRW6
inactive: erlotinib -0.056 | [1] 0.025 | [2] 0.054 | [3] -0.057 | [5] -0.006 | [6] 0.059 | [7] 0.002 | [8] -0.046 | IRAK-1-4 Inhibitor I -0.014 | [9] -0.047 | ralimetinib -0.014 | [10] -0.021 | [11] -0.009 | [16] -0.001 | [12] 0.037 | [13] 0.009 | [14] 0.087 | [15] -0.087

RHBDD1 (UniProt Q8TEB9)
UniProt Q8TEB9, sequence (Q8TEB9 whole entry, looked up): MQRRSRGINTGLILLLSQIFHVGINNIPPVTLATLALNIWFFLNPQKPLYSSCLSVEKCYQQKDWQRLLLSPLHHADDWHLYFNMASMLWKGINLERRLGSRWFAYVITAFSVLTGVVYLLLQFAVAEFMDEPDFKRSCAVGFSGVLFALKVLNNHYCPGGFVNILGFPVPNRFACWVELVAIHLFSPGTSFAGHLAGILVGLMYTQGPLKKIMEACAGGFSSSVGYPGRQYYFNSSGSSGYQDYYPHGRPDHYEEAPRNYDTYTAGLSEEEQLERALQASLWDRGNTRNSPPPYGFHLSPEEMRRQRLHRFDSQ
active: [9] -0.518
inactive: [1] -0.476 | [3] 0.19 | [4] 0.337 | [6] -0.056 | [7] -0.093 | [8] 0.159 | ibrutinib -0.059 | [15] 0.038

SERAC1 (UniProt Q96JX3)
inactive: erlotinib 0.004 | [2] -0.235 | [4] -0.014 | [7] 0.123 | [8] 0.056 | ibrutinib 0.066 | [11] -0.115 | [16] 0.051 | [12] -0.193

RNASEH2B, A0A1B0GUE7
inactive: [9] -0.017 | [16] -0.12 | [15] 0.09

RBM4 isoform 3 (UniProt Q9BWF3)
inactive: [13] -0.092

SELENOK (UniProt Q9Y6D0)
UniProt Q9Y6D0, sequence (Q9Y6D0 whole entry, looked up): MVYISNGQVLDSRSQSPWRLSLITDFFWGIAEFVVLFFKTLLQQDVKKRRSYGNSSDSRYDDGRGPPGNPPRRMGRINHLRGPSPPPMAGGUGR
inactive: [1] -0.075 | [3] 0.02 | [4] 0.089 | [6] 0.044 | ibrutinib 0.05 | [9] -0.134 | [16] 0.092 | [12] -0.164 | [15] 0.022

ROBO2 isoform 3 (UniProt Q9HCK4)
inactive: erlotinib 0.042 | [2] -0.013 | [5] 0.008 | IRAK-1-4 Inhibitor I -0.062 | [9] -0.015 | ralimetinib 0.103 | [10] -0.287 | [11] -0.045 | [13] 0.022 | [14] 0.177 | [15] -0.053

RYR1 (UniProt P21817)
inactive: erlotinib -0.077 | [2] -0.174 | [4] 0.012 | [5] -0.025 | [7] -0.029 | [8] -0.057 | IRAK-1-4 Inhibitor I -0.003 | ibrutinib 0.091 | [9] 0.008 | ralimetinib -0.028 | [10] -0.012 | [11] -0.088 | [12] -0.014 | [13] 0.195 | [14] -0.032 | [15] 0.013

RUFY2 isoform 1 (UniProt Q8WXA3)
UniProt Q8WXA3, sequence (Q8WXA3 whole entry, looked up): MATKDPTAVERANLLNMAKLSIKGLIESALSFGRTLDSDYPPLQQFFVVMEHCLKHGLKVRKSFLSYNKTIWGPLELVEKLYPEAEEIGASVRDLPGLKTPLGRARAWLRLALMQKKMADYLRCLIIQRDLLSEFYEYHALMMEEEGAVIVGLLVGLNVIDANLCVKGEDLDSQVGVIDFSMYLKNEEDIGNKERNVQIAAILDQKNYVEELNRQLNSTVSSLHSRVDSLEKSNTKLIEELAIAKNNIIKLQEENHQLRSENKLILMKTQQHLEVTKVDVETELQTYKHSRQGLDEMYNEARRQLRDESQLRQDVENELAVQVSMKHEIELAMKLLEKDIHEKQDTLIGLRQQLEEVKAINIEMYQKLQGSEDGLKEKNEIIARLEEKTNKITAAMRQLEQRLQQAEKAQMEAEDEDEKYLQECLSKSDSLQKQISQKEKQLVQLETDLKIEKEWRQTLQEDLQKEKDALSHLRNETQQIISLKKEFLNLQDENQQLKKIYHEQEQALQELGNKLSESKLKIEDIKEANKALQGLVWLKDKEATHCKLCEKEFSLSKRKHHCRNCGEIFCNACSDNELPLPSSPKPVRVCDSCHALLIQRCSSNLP
inactive: [1] -0.117 | [3] 0.02 | [4] 0.016 | [5] -0.099 | [6] 0 | [7] -0.01 | [8] 0.041 | IRAK-1-4 Inhibitor I 0.05 | ibrutinib 0.068 | ralimetinib -0.031 | [10] 0.005 | [16] -0.118 | [13] -0.101 | [14] -0.033

RNF24 isoform 2 (UniProt Q9Y225)
UniProt Q9Y225, sequence (Q9Y225 whole entry, looked up): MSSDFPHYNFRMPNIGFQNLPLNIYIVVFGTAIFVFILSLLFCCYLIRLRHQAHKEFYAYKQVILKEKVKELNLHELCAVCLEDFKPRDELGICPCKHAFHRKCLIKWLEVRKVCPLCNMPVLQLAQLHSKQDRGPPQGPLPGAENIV
inactive: erlotinib -0.146 | [2] -0.053 | [4] 0.083 | ibrutinib -0.051 | [11] 0.33 | [16] -0.026 | [13] 0.092

RFNG (UniProt Q9Y644)
inactive: [16] 0.023
